Screening data deposited in PubChem BioAssay by several laboratories.
Compounds with a hit are over-represented: about 1.5% of the library has one in this group of screens.
S1P4 agonist = human S1P4 receptor agonism; activation, % at 4.98 µM; 0.35% of 220,000 active; O95977; AID 1509; S1P4-expressing cell line, agonist reporter assay; in the data active = activation above about 11%;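 also: 0% = DMSO vehicle and 100% = reference agonist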
INS promoter inh = TRM-6 insulin promoter activity inhibition; inhibition, % at 2 µM; AID 1273; TRM-6 cells (human fetal islet line), insulin promoter-eGFP reporter, imaging; reporter expression induced with tamoxifen; 0.9% of 130,000 active;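 active = inhibition above the mean plus 3 SD, with well images judged a real hit on visual review, cut at about 60% in these data, passing the limit was not always enough; inconclusive = inhibition over the cutoff but images rejected on review; inactive = inhibition not above the cutoff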
Insulin prom up = MIN6 insulin promoter up-regulation. z-score at 5 µM. MIN6 insulin promoter-GFP reporter, high-content imaging; hits give high values. 0.3% of 190,000 active. AID 1625;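 active = z-score above 3 at 5 µM with at least 500 cells counted in the well; inconclusive = wells under 500 cells, flagged as cytotoxic or low count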
S1P4 antagonist = blocks the human S1P4 receptor. S1P4-expressing cells, antagonist mode, reporter read-out. inhibition, % at 4.98 µM. 0.26% of 220,000 active. AID 1510; in the data active = inhibition above about 29%;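 also: 0% = wells stimulated with agonist and 100% = vehicle wells without agonist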
Hsp70 act = transcriptional activators of Hsp70; HeLa Hsp70 promoter luciferase reporter, luminescence; scaled: vehicle 0, proteasome-inhibitor control 100%; activation, % at 10 µM; 0.04% of 200,000 active;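 active = activation above the mean across all tested compounds plus 3 SD, cutoff set per campaign, cut at about 5.5% in these data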;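 also: 100% = MG132 at 30 µM as the positive control and 0% = DMSO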
S1P3 antag = blocks the human S1P3 receptor. inhibition, % at 4.98 µM. AID 485. 0.27% of 170,000 active. Q99500. CHO S1P3 NFAT-BLA reporter, FRET fluorescence, antagonist mode;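 active = inhibition above the plate cutoff, the mean inhibition of test wells on that plate plus 3 SD, cut at about 28% in these data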;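 also: cells challenged with S1P at its EC80 of 0.8 µM; blue over green emission ratio from cleaved BLA substrate after 4 h stimulation; 0% = S1P-stimulated wells and 100% = unstimulated DMSO-only wells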
S1P4 antag conf = confirmation of human S1P4 receptor antagonists | AID 1524 | 71% of 520 active | shares compounds with S1P4 antagonist | inhibition, % at 4.98 µM | S1P4-expressing cell line, antagonist mode, reporter read-out; in the data active = inhibition above about 30%
S1P1 antag = blocks human S1P1, counter-screen for S1P4 antagonists; cell-based S1P1 antagonist counterscreen, inhibition; 37% of 520 active; AID 1564; inhibition, % at 4.98 µM; shares compounds with S1P4 antagonist; in the data active = inhibition above about 40%;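 also: receptor stimulated with S1P near its EC80; 0% = agonist stimulated wells and 100% = vehicle only wells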
Target sequence (P21453 whole entry, looked up): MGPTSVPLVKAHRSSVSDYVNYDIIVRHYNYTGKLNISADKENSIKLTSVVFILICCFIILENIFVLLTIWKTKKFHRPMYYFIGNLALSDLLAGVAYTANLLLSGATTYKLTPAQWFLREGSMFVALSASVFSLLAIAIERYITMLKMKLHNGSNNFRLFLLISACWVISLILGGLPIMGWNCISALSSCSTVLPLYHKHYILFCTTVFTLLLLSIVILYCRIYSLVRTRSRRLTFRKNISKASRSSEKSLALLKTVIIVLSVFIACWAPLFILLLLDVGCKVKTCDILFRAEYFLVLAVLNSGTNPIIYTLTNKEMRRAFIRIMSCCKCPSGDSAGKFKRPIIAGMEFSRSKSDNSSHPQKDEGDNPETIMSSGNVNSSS
Starred values were filed as active, the others as inactive.

For COC(=O)c1ccc(C(=O)OC)c(NC(=O)C(C)(C)C)c1 the results were S1P4 agonist 2.1, INS promoter inh 0.0, S1P4 antagonist -7.5, Hsp70 act 0.0 and S1P3 antag -6.1.
For O=C(/C=C/c1ccccc1)NC1CCCc2ccccc21 (stereo not given) the results were S1P4 agonist -0.6, INS promoter inh -28.6, Insulin prom up 0.3, S1P4 antagonist 53.7*, Hsp70 act 0.0, S1P3 antag -0.6, S1P4 antag conf 53.6* and S1P1 antag -20.8.
For COc1cc(Cl)cc(C(=O)O)c1OCC(=O)O the results were S1P4 agonist 0.4, Insulin prom up 0.09, S1P4 antagonist 2.5, Hsp70 act -0.4 and S1P3 antag -8.7.
CCOC(=O)C1CCN(c2ncnc3c2[nH]c2cccc(OC)c23)CC1 was read as S1P4 agonist 0.0, INS promoter inh 0.0, Insulin prom up -0.13, S1P4 antagonist 56.1*, Hsp70 act 0.1, S1P3 antag 16.2, S1P4 antag conf -4.3 and S1P1 antag 26.1.
For Cc1cc(NC(=O)CCCS(=O)(=O)c2nc(-c3cccs3)cc(C(F)(F)F)n2)no1 the results were S1P4 agonist 0.2, INS promoter inh 0.0, Insulin prom up 0.97, S1P4 antagonist 39.9*, Hsp70 act 0.3, S1P3 antag -10.2, S1P4 antag conf 110.8* and S1P1 antag 44.8*.
`O=C(Oc1ccc(Br)cc1C(=O)/C=C/c1ccccc1F)c1ccco1` gave S1P4 agonist 1.4, INS promoter inh 0.0, S1P4 antagonist 41.4*, Hsp70 act 0.1, S1P4 antag conf 94.4* and S1P1 antag 34.3.
`Cc1ccc(C(=O)c2no[n+]([O-])c2C(=O)c2ccc(C)cc2)cc1` gave S1P4 agonist 1.5, INS promoter inh -455.6, Insulin prom up 0.41, S1P4 antagonist 0.7, Hsp70 act -0.4 and S1P3 antag 10.5.
O=C(Cn1ncc(Cl)c(Cl)c1=O)c1ccc(Cl)cc1 was read as S1P4 agonist -0.6, INS promoter inh -8.3, S1P4 antagonist 43.9*, Hsp70 act 0.2, S1P4 antag conf 106.8* and S1P1 antag 62.9*.
For CC(C)CNC(=S)N1CCN(c2nc3ccccc3s2)CC1 the results were S1P4 agonist -1.5, Insulin prom up -0.69, S1P4 antagonist -8.5, Hsp70 act -0.1 and S1P3 antag 2.2.
Screening COC(=O)C1=C(COc2ccccc2)NC(=O)NC1c1ccc(Br)cc1 (stereo not given) returned S1P4 agonist -0.1, INS promoter inh 36.4, Insulin prom up -0.16, S1P4 antagonist 6.4, Hsp70 act -0.1 and S1P3 antag -8.4.
Cn1nc(/C=C/c2ccccc2)ccc1=O was read as S1P4 agonist 2.0, INS promoter inh 53.9, Insulin prom up -0.01, S1P4 antagonist -11.2, Hsp70 act -0.1 and S1P3 antag -20.8.
Cc1ccc(NC(=O)CN(C)C(=O)Cn2ncc(Cl)c(Cl)c2=O)cc1 was read as S1P4 agonist 0.7, INS promoter inh -212.5, Insulin prom up inconclusive, S1P4 antagonist 82.0*, Hsp70 act -0.2, S1P3 antag 5.0, S1P4 antag conf 105.6* and S1P1 antag 79.3*.
`O=C(OCn1ncc(Br)c(Br)c1=O)c1c(F)cccc1F` gave S1P4 agonist -2.0, INS promoter inh -257.1, Insulin prom up inconclusive, S1P4 antagonist 59.5*, Hsp70 act 3.9, S1P4 antag conf 115.6* and S1P1 antag 12.2.
For CCOC(=O)N1CCN(c2ncnc3c2[nH]c2ccc(F)cc23)CC1 the results were S1P4 agonist 0.8, INS promoter inh 13.9, Insulin prom up inconclusive, S1P4 antagonist -19.6 and Hsp70 act -0.4.
O=C1CN(C(=O)Cn2ncc(Cl)c(Cl)c2=O)c2ccccc2N1 was read as S1P4 agonist -3.9, Insulin prom up -2.35, S1P4 antagonist 37.5*, Hsp70 act -0.3, S1P3 antag 4.1, S1P4 antag conf 117.0* and S1P1 antag 69.1*.
`N#Cc1ccc(C(=O)NC2CCCc3ccccc32)cc1` (stereo not given) gave S1P4 agonist -1.2, Insulin prom up -0.39, S1P4 antagonist -26.4, Hsp70 act 0.2 and S1P3 antag -11.5.
`CCCCNC(=O)C1CC(c2cccc([N+](=O)[O-])c2)=NO1` (stereo not given) gave S1P4 agonist 2.8, Insulin prom up 0.22, S1P4 antagonist 0.4 and Hsp70 act -0.2.
CC(=O)c1cc(Cl)ccc1OC(=O)c1ccco1 was read as S1P4 agonist 0.8, INS promoter inh -14.3, Insulin prom up -0.06, S1P4 antagonist -4.4, Hsp70 act -0.1 and S1P3 antag -0.2.
Cc1c(Cl)cccc1NC(=O)CNCc1ccccc1F was read as S1P4 agonist -1.1, S1P4 antagonist 8.2, Hsp70 act -0.2 and S1P3 antag 6.4.
CC(=O)Nc1cccc(C(=O)/C=C/c2ccc(C)cc2)c1 was read as S1P4 agonist 1.2, Insulin prom up -0.31, S1P4 antagonist 45.1*, Hsp70 act 0.3, S1P3 antag -8.2, S1P4 antag conf 55.0* and S1P1 antag 21.3.
COc1cc(SC)ccc1C(=O)Nc1c(C)cccc1C was read as S1P4 agonist 0.0, INS promoter inh -53.9, S1P4 antagonist 81.1*, Hsp70 act -0.2, S1P3 antag 0.4, S1P4 antag conf 85.0* and S1P1 antag 12.3.
For O=[N+]([O-])c1ccc(Cl)c(C2Nc3cccc4cccc(c34)N2)c1 the results were S1P4 agonist -0.2, Insulin prom up -0.4, S1P4 antagonist 58.6*, Hsp70 act -0.2, S1P4 antag conf 1.1 and S1P1 antag 19.4.
`CCc1cc2c(cc3c(=O)n(CC(=O)NCCCN(CC)CC)nc(CC)n32)s1` gave S1P4 agonist 0.6, INS promoter inh 9.4, Insulin prom up 1.3, S1P4 antagonist -7.3 and Hsp70 act 0.3.
`CCN1CCN(c2cc(C)c3cc(NC(=O)c4cccc(OC)c4)ccc3n2)CC1` gave S1P4 agonist 2.5, S1P4 antagonist 9.0 and S1P3 antag -2.7.
For NS(=O)(=O)c1ccc(N2N=C(c3ccccc3)CC2c2cccc(F)c2)cc1 (stereo not given) the results were S1P4 agonist 10.8, INS promoter inh 7.4, Insulin prom up -0.22, S1P4 antagonist -13.8, Hsp70 act -0.7 and S1P3 antag -11.1.
Screening COc1ccc(NS(=O)(=O)c2cccc(NC(=O)c3ccccn3)c2)cc1 returned S1P4 agonist 0.9, Insulin prom up -0.09, S1P4 antagonist 11.0 and S1P3 antag -1.2.
